{"source": "PubChem BioAssay AID651965", "about": "(National Center for Advancing Translational Sciences (NCATS), 2013)", "note": "The campaign covered roughly 340,000 compounds. About 6,400 (1.9%) were called active. Roughly 4% stayed inconclusive and do not appear here. Shown is part of a subset that was picked to be rich in actives. A number with no mark means an inactive call. The call rests on the fitted dose curve; in most records, active means well fitted falling curve with a large enough effect; inconclusive means small, poorly fitted or top-dose-only effect; inactive means no such curve, though single readings can be large or run the other way. Potency means the concentration at half of the fitted maximal effect."}
{"molecular_target": "ATP-dependent Clp protease proteolytic subunit (Bacillus subtilis (strain 168)) (UniProt P80244)", "test": "qHTS Assay for Activators of ClpP; further: the source files actives as falling curves though it sought activators and does not explain the sign; nearly all actives have a fitted effect of over 65% in size", "details": "purified B. subtilis ClpP, FRET peptide cleavage, 20 min; series mostly up to 57.5 µM; activity change, negative = active: at the top concentration", "how_it_was_run": "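FRET quenching reversal measured ClpP activation: 10 microg/mL B. subtilis ClpP at pH 8 with the FRET-FV decapeptide, read at 430 nm after 320 nm excitation. The 20-min minus 0-min signal was scaled between DMSO/no-enzyme wells and ADEP (5.8 microM final).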", "units": {"activity change, negative = active": "%"}}
{"compound": "CCc1c(-c2ccc(F)cc2)ncn1Cc1cccc(-c2ccccc2)c1", "activity change, negative = active": -16.7}
{"compound": "CCCCCC(=O)N1CCN(S(=O)(=O)c2ccc3c(c2)OCCCO3)CC1", "Potency": "28.2 µM (active)"}
{"compound": "CCN1C(=O)N[C@@H](c2ccccc2)C(C(=O)OC)=C1C", "activity change, negative = active": -0.536}
{"compound": "c1ccc(-c2cc(-c3ccccc3)[nH]n2)cc1", "activity change, negative = active": -3.14}
{"compound": "CC1(C)C=Cc2c(ccc(C(=O)/C=C/c3ccccc3)c2O)O1", "activity change, negative = active": -7.63}
{"compound": "COCCCNC(=O)c1ccc(-c2c(C)noc2C)c2ccoc12", "activity change, negative = active": -22.5}
{"compound": "O=C(COC(=O)CCCN1C(=O)c2cccc3cccc(c23)C1=O)NC1CCS(=O)(=O)C1", "note": "(stereo unspecified)", "Potency": "31.6 µM (active)"}
{"compound": "COc1ccc(CCNC(=O)Nc2ccc3c(c2)c(=O)n(C)n3C)cc1OC", "activity change, negative = active": 5.14}
{"compound": "CCOC(=O)CSc1nnc(CNC(=O)c2ccco2)n1-c1ccc(F)cc1", "activity change, negative = active": -4.96}
{"compound": "CCNC(=O)N1CCN(S(=O)(=O)c2ccc3c(c2)OCCCO3)CC1", "activity change, negative = active": -0.0478}
{"compound": "O=C(COC(=O)c1ncc(Cl)c(Cl)c1Cl)NCc1ccccc1", "activity change, negative = active": -0.246}
{"compound": "COc1ccc(NC(=O)c2cc(-c3ccc(C)o3)nc3ccccc23)cc1", "activity change, negative = active": -0.804}
{"compound": "O=C(NCc1ccc(Cl)cc1)c1cc2c(nc3sccn32)s1", "Potency": "31.6 µM (active)"}
{"compound": "CC(C)Nc1nc(NCCOc2ccccc2Cl)c2sccc2n1", "activity change, negative = active": -4.76}
{"compound": "COc1nc(-c2ccc(Cl)cc2)ccc1-c1noc(-c2cccs2)n1", "Potency": "14.1 µM (active)"}
{"compound": "O=C(CC1Nc2ccccc2NC1=O)Nc1ccccc1", "note": "(stereo unspecified)", "activity change, negative = active": -1.78}
{"compound": "O=C(CSc1ccccc1)Nc1cccc(S(=O)(=O)N2CCOCC2)c1", "activity change, negative = active": 1}
{"compound": "O=C(NC(c1ccc(Cl)cc1)c1cnccn1)C1CCN(Cc2ccc(Cl)cc2)CC1", "note": "(stereo unspecified)", "activity change, negative = active": 0.881}
{"compound": "COc1cccc(-c2cc(NC(C)=O)c3ncc(-c4cccc(C(C)=O)c4)n3c2)c1", "activity change, negative = active": -4.01}
{"compound": "CN(CCC#N)c1ccc(C=O)cc1", "activity change, negative = active": -10.3}
{"compound": "Cc1ccc(C=O)cc1Cl", "activity change, negative = active": 0.201}
{"compound": "CCNC(=O)C1CCCN(C(=O)c2ccc(OC)cc2OC)CC1", "note": "(stereo unspecified)", "activity change, negative = active": 1.83}
{"compound": "COc1cccc(-n2cc(C(=O)NCc3cccc(Cl)c3)c3ccccc3c2=O)c1", "Potency": "25.1 µM (active)"}
{"compound": "O=C1COc2ccc(C(=O)COC(=O)c3ccccc3Cl)cc2N1", "activity change, negative = active": -2.91}
{"compound": "O=C(Nc1ccc(Cl)cc1)c1csc([C@H]2C[C@H](O)[C@@H](CO)O2)n1", "activity change, negative = active": 0.0111}
{"compound": "Cc1ccc(-c2ccnc3nc(Sc4ncc(C(F)(F)F)cc4Cl)nn23)cc1", "Potency": "7.08 µM (active)"}
